Assay results taken from PubChem BioAssay (NCATS).
Results filed as inconclusive are left out. The source made the active and inactive calls. Unless noted, the call rests on the fitted dose curve; in most records, active means well fitted curve in the direction sought with a large enough effect; inconclusive means small, poorly fitted or top-dose-only effect, or another doubt; inactive means no such curve, though single readings can be large; an effect the other way counts as inactive or inconclusive.

Experiments:
C33A = assay: Primary qHTS to identify gynecologic anti-cancer compounds using libraries of approved drugs and bioactive compounds (AID 1345084); details: Gynecologic cancer cell panel viability, ATPlite luminescence, 48 h; series mostly up to 57.5 µM; further: nearly all actives have a fitted effect of over 55% in size; further: potency means the concentration at half of the fitted maximal effect
Procedure, shortened: (§1)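 ATP-based viability (ATPlite), 1,000 cells/well, 16 h pre-incubation, 48 h compound at 37 C, 5% CO2, 15 min RT before read.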

Es-2 = assay: as above; details: Gynecologic cancer cell panel viability, ATPlite luminescence, 48 h; series mostly up to 57.5 µM
Procedure, shortened: as §1

HeLa = assay: as above; details: Gynecologic cancer cell panel viability, ATPlite luminescence, 48 h; series mostly up to 57.5 µM
Procedure, shortened: as §1

JEG-3 = assay: as above; details: Gynecologic cancer cell panel viability, ATPlite luminescence, 48 h; series mostly up to 57.5 µM
Procedure, shortened: as §1

OV90 = assay: as above; details: Gynecologic cancer cell panel viability, ATPlite luminescence, 48 h; series mostly up to 57.5 µM
Procedure, shortened: as §1

PA-1 = assay: as above; details: Gynecologic cancer cell panel viability, ATPlite luminescence, 48 h; series mostly up to 57.5 µM
Procedure, shortened: as §1

SKOV3 = assay: as above; details: Gynecologic cancer cell panel viability, ATPlite luminescence, 48 h; series mostly up to 57.5 µM
Procedure, shortened: as §1

Tov-21-G = assay: as above; details: Gynecologic cancer cell panel viability, ATPlite luminescence, 48 h; series mostly up to 57.5 µM
Procedure, shortened: as §1

WaGa = assay: qHTS assay to identify novel small-molecules to repurpose for Merkel cell carcinoma treatment (AID 1296009); details: MCC and control cell lines, CellTiter-Glo viability, 72 h; series mostly up to 46 µM; further: nearly all actives have a fitted effect of over 60% in size; further: potency means the concentration at half of the fitted maximal effect
Procedure, shortened: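 72 hr, 37 degree celsius; NPC 8-pt / MIPE 11-pt dose response; compound pinned in DMSO; CellTiter-Glo, 10 min RT, luminescence; normalized to no-cell and DMSO controls.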

CASKI = assay: Primary qHTS to identify gynecologic anti-cancer compounds using libraries of approved drugs and bioactive compounds (AID 1345084); details: Gynecologic cancer cell panel viability, ATPlite luminescence, 48 h; series mostly up to 57.5 µM; further: nearly all actives have a fitted effect of over 55% in size; further: potency means the concentration at half of the fitted maximal effect
Procedure, shortened: as §1

Hek293T = assay: as above; details: Gynecologic cancer cell panel viability, ATPlite luminescence, 48 h, control line for the selectivity index; series mostly up to 57.5 µM
Procedure, shortened: as §1

Tov112D = assay: as above; details: Gynecologic cancer cell panel viability, ATPlite luminescence, 48 h; series mostly up to 57.5 µM
Procedure, shortened: as §1

[1] = biological target: Nuclear receptor subfamily 1 group I member 2 (Rattus norvegicus) (UniProt Q9R1A7); assay: qHTS assay for small molecule activators of the rat pregnane X receptor (rPXR) signaling pathway (AID 651751; call rule not given here; further: 0% is about no effect); details: rPXR reporter cells, luciferase (One-Glo), 24 h
[2] = qHTS assay for small molecule activators of the human pregnane X receptor (PXR) signaling pathway (AID 720659; call rule not given here; further: 0% is about no effect)
CAOV3 = assay: Primary qHTS to identify gynecologic anti-cancer compounds using libraries of approved drugs and bioactive compounds (AID 1345084); details: Gynecologic cancer cell panel viability, ATPlite luminescence, 48 h; series mostly up to 57.5 µM; further: nearly all actives have a fitted effect of over 55% in size; further: potency means the concentration at half of the fitted maximal effect
Procedure, shortened: as §1

astro = assay: Drug repurposing screens with cells derived from glioblastoma tumor samples (AID 1345199); details: viability, ATP luminescence, 48 h; series mostly up to 45.9 µM; further: nearly all actives have a fitted effect of over 40% in size; further: potency means the concentration at half of the fitted maximal effect; on activity, negative = cell killing: on the % scale 0 is the no-effect control and ±100 the full control effect
Procedure, shortened: (§2)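 Four patient lines of CD133+ GBM neurospheres were screened at several concentrations; hits were retested in those lines plus three slower-growing GBM lines, using 48-hour treatment and ATP-based viability.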

[3] = qHTS assay to identify inhibitors of the type 1 interferon - major histocompatibility complex class I in skeletal muscle: Counter screen cell viability and HiBit confirmation (AID 1347412); details: iHSKM muscle cells + IFN-b, HiBiT or CellTiter-Glo, 24 h; Potency: HiBiT; Viability, at 45.9 µM (top of the series); further: nearly all actives have a fitted effect of over 60% in size; further: potency means the concentration at half of the fitted maximal effect
Procedure, shortened: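 After 24 h with human IFN-beta (4 ng/ml) and compound titrations (top 46 uM final, 1:3, 12 points), HLA-B HiBit myoblasts were lysed for either Nano-Glo HiBiT luminescence or CellTiter Glo viability on paired plates.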

[4] = Drug repurposing screens with cells derived from glioblastoma tumor samples (AID 1345199); details: GBM patient neurospheres viability, ATP luminescence, 48 h; further: nearly all actives have a fitted effect of over 40% in size; further: potency means the concentration at half of the fitted maximal effect; on activity, negative = cell killing: on the % scale 0 is the no-effect control and ±100 the full control effect
Procedure, shortened: as §2

Sequence of Nuclear receptor subfamily 1 group I member 2 (Rattus norvegicus) (Q9R1A7 whole entry, looked up): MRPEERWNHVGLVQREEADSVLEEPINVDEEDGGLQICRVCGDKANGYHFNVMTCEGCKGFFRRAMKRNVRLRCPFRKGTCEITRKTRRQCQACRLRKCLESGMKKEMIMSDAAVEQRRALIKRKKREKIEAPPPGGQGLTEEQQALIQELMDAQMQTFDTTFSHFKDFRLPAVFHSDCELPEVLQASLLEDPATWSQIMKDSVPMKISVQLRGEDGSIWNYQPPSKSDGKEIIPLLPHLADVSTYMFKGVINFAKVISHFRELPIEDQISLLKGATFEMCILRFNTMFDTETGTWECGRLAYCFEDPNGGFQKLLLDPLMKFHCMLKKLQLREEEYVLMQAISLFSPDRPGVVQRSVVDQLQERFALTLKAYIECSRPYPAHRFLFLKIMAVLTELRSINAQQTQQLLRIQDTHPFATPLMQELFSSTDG

COc1cccc2cc(-c3nc(C4CCC(C(=O)O)CC4)n4ncnc(N)c34)[nH]c12 (stereo not given)
active: Potency (C33A) 7.94 µM | Potency (Es-2) 7.08 µM | Potency (OV90) 7.94 µM | Potency (PA-1) 3.16 µM | Potency (SKOV3) 11.2 µM | Potency (Tov-21-G) 3.55 µM
inactive: Potency (HeLa) | Potency (JEG-3)

O=c1[nH]c(-c2ccc(C(F)(F)F)cc2)nc2c1CSCC2
inactive: Potency (WaGa)
active: Potency (Es-2) 28.2 µM

O=C(O)CCc1ccc(NCc2cccc(Oc3ccccc3)c2)cc1
inactive: Potency (C33A) | Potency (CASKI) | Potency (JEG-3)

CC(C)(Sc1ccc(CCN(CCCCC2CCCCC2)C(=O)NC2CCCCC2)cc1)C(=O)O
inactive: Potency (C33A) | Potency (CASKI) | Potency (Es-2) | Potency (HeLa) | Potency (Hek293T) | Potency (JEG-3) | Potency (OV90) | Potency (PA-1) | Potency (SKOV3) | Potency (Tov-21-G) | Potency (Tov112D) | max response [1] -3.94% | outcome [2]

COc1cc2c(cc1OC)CN(CCc1ccc(NC(=O)c3cccc4c(=O)c5cccc(OC)c5[nH]c34)cc1)CC2
inactive: Potency (C33A) | Potency (CAOV3) | Potency (CASKI) | Potency (Es-2) | Potency (HeLa) | Potency (Hek293T) | Potency (JEG-3) | Potency (OV90) | Potency (PA-1) | Potency (SKOV3) | Potency (Tov-21-G) | Potency (Tov112D)

Cc1cc(SCc2sc(-c3ccc(C(F)(F)F)cc3)nc2C)ccc1OCC(=O)O
inactive: Potency (WaGa) | Potency (CASKI) | Potency (Es-2) | Potency (HeLa) | Potency (Hek293T) | Potency (JEG-3) | Potency (OV90) | Potency (PA-1) | Potency (SKOV3) | Potency (Tov-21-G) | Potency (Tov112D)

CNC(=O)c1ccc(C)c(-n2c(C)cc(OCc3ccc(F)cc3F)c(Br)c2=O)c1
inactive: Potency (C33A) | Potency (CAOV3) | Potency (CASKI) | Potency (Es-2) | Potency (HeLa) | Potency (Hek293T) | Potency (JEG-3) | Potency (OV90) | Potency (PA-1) | Potency (SKOV3) | Potency (Tov-21-G) | Potency (Tov112D)

S=C(NCc1ccc2c(c1)OCO2)N1CCN(c2ncnc3c2oc2ccccc23)CC1
inactive: Potency (HeLa) | Potency (JEG-3) | Potency (PA-1) | Potency (Tov-21-G) | Potency (Tov112D)

O=C(c1cc(Cc2n[nH]c(=O)c3ccccc23)ccc1F)N1CCN(C(=O)C2CC2)CC1
inactive: Potency (C33A) | Potency (CAOV3) | Potency (CASKI) | Potency (Es-2) | Potency (HeLa) | Potency (Hek293T) | Potency (JEG-3) | Potency (OV90) | Potency (PA-1) | Potency (Tov-21-G) | Potency (Tov112D)

CCOc1cc(C(=O)Nc2ccc(Cl)c(-c3nc4ccccc4[nH]3)c2)cc(OCC)c1OCC
inactive: Potency (WaGa) | Potency (CAOV3) | Potency (CASKI) | Potency (Es-2) | Potency (HeLa) | Potency (Hek293T) | Potency (JEG-3) | Potency (OV90) | Potency (PA-1) | Potency (Tov-21-G) | Potency (Tov112D)

C[C@H](NC(=O)Cc1cc(F)cc(F)c1)C(=O)N[C@@H]1C(=O)N(C)c2ccccc2-c2ccccc21
inactive: Potency (C33A) | Potency (CASKI) | Potency (Es-2) | Potency (HeLa) | Potency (Hek293T) | Potency (JEG-3) | Potency (OV90) | Potency (PA-1) | Potency (SKOV3) | Potency (Tov-21-G) | Potency (Tov112D)

Cc1oncc1C(=O)Nc1ccc(C(F)(F)F)cc1
active: Potency (CAOV3) 12.6 µM | Potency (CASKI) 31.6 µM | Potency (Es-2) 28.2 µM | Potency (HeLa) 25.1 µM | Potency (Hek293T) 14.1 µM | Potency (JEG-3) 25.1 µM | Potency (OV90) 17.8 µM | Potency (PA-1) 11.2 µM | Potency (SKOV3) 25.1 µM | Potency (Tov-21-G) 25.1 µM | Potency (Tov112D) 20 µM | Potency (astro) 10 µM

Cc1cc(Nc2nc(N[C@@H](C)c3ncc(F)cn3)ncc2Cl)n[nH]1
inactive: Potency (C33A) | Potency (Es-2) | Potency (Hek293T) | Potency (JEG-3)
active: Potency (HeLa) 4.47 µM | Potency (Tov-21-G) 14.1 µM | Potency [3] 1.4 µM

O=C(NOC[C@H](O)CO)c1ccc(F)c(F)c1Nc1ccc(I)cc1F
active: Potency (astro) 0.447 µM
inactive: Potency (C33A) | Potency (CASKI) | Potency (HeLa) | Potency (Hek293T) | Potency (JEG-3) | Potency (PA-1) | Potency (SKOV3) | Potency (Tov112D)

Cc1cnc(Nc2ccc(OCCN3CCCC3)cc2)nc1Nc1cccc(S(=O)(=O)NC(C)(C)C)c1
active: Potency (CAOV3) 10 µM | Potency (CASKI) 14.1 µM | Potency (HeLa) 7.08 µM | Potency (JEG-3) 12.6 µM | Potency (OV90) 17.8 µM | Potency (PA-1) 8.91 µM | Potency (SKOV3) 7.94 µM | Potency (Tov-21-G) 7.94 µM | Potency (Tov112D) 11.2 µM | Potency [3] 6.25 µM
inactive: Potency (WaGa)

Cc1cc2c(C(C)C)c(O)c(O)c(C=O)c2c(O)c1-c1c(C)cc2c(C(C)C)c(O)c(O)c(C=O)c2c1O
active: Potency (WaGa) 23.7 µM
inactive: Potency (CASKI) | Potency (Es-2) | Potency (JEG-3) | Potency (Tov-21-G) | Potency (Tov112D) | Potency [3] | outcome [2]

CCOC(=O)N1CCC(=C2c3ccc(Cl)cc3CCc3cccnc32)CC1
active: Potency ([4]; tumour line A) 10 µM
inactive: Potency (C33A) | Potency (CAOV3) | Potency (CASKI) | Potency (Hek293T) | Potency (JEG-3) | Potency (OV90) | activity, negative = cell killing ([4]; at 45.9 µM (top of the series), tumour line B) -28.2% | activity, negative = cell killing ([4]; at 46.1 µM (top of the series), tumour line C) -20.3%
